The list is not random: actives were taken first. Their share in the collection is about 12%.
HP1b chromo inh = HP1-beta chromodomain-methylated histone interaction inhibition | P83916 | AlphaScreen HP1-beta / biotin-H3K9me3 peptide binding | AID 540317 | 390,000 tested, 0.56% active | Potency, µM (highest dose often 114 µM), hits mostly inhibitors; also: nearly all actives have a fitted effect of over 70% in size
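AlphaScreen: HP1-beta (50 nM) preformed 30 min with biotin-H3(1-18)K9me3 peptide (50 nM) in PBS pH 7.4, 0.01% Tween-20. Compound added for 30 min at RT, then streptavidin donor/nickel chelate acceptor beads (10 ug/mL) for 30 min.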
BAZ2B block = inhibitors of human BAZ2B bromodomain | Q9UIF8 | AlphaScreen BAZ2B-H3K14Ac peptide displacement | Potency, µM (titrated, usually from 114 µM), usual class: inhibitors | 360,000 tested, 4.4% active | AID 504333; also: nearly all actives have a fitted effect of over 60% in size
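AlphaScreen displacement: compounds (up to 110uM) incubated 30 min at room temperature with a preformed 50 nM BAZ2B/50 nM biotinylated H3K14Ac peptide complex in PBS pH 7.4 with Tween-20. Donor and acceptor beads at 10 ug/mL final added, 20 min light-protected before reading.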
JMJD2A Tudor inh = inhibitors of human JMJD2A Tudor domain. O75164. AlphaScreen JMJD2A-Tudor / H3K4me3 peptide binding. Potency, µM (top dose mostly 114 µM), usual class: inhibitors. 390,000 tested, 4.4% active. AID 504339; also: nearly all actives have a fitted effect of over 50% in size
G9a inh = blocks human histone lysine methyltransferase G9a; Q96KQ7; 350,000 tested, 8.8% active; AID 504332; Potency, µM (highest dose often 102 µM), usual class: inhibitors; G9a H3K9 monomethylation, AlphaScreen, 2 h; also: nearly all actives have a fitted effect of over 75% in size
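Compounds were preincubated with 20 nM G9a for 15 min, after which biotinylated H3K9 peptide (500 nM) and SAM (20 uM) started a 2 h room-temperature reaction. Monomethylated product was quantified by antibody-based AlphaScreen chemiluminescence.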
PI5P4Ka inh = blocks human PI5P4K alpha kinase activity; P48426; PI5P4Kalpha enzyme, ADP-Glo luminescence, 60 min; active compounds read low; max response, %; 330,000 tested, 1.2% active; AID 652105; active = max response of -50% or lower; inconclusive = between -30% and -50%; inactive = -30% or higher; also: value at the top dose of about 77 µM
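Enzyme plus substrate dispensed, test compounds pinned in, then ATP (5 microM final) added. After 60 min at RT, ADP-Glo reagent 1 for 45 min and reagent 2 for 30 min preceded luminescence imaging.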
PLK1 PBD inh = blocks phosphopeptide binding to human PLK1 polo-box domain; Plk1 PBD binding of FITC phosphopeptide, fluorescence polarization; P53350; AID 720504; 360,000 tested, 2.8% active; Potency, µM, most hits filed as inhibitors; also: series mostly up to about 57 µM; nearly all actives have a fitted effect of over 65% in size
Large screens that a line does not name were inactive. Unless noted, calls follow the shape of the dose curve; as a rule, active = well fitted curve in the direction sought with a large enough effect; inconclusive = small, poorly fitted or top-dose-only effect, or another doubt; inactive = no such curve, though single readings can be large; an effect the other way counts as inactive or inconclusive.

COc1cccc(NC2=C(NCCO)C(=O)c3ccccc3C2=O)c1	HP1b chromo inh inconclusive, BAZ2B block 35µM, JMJD2A Tudor inh 50µM
CC(C)CC1C(=O)N(Cc2cn(CCC3OCCO3)nn2)CCS(=O)(=O)N1Cc1ccc(-c2ccc(Cl)c(Cl)c2)cc1 (configuration not stated)	none (no result: HP1b chromo inh, BAZ2B block, JMJD2A Tudor inh, G9a inh)
CC(=O)Nc1sc2c(c1C(c1ccc(F)cc1)N1CCOCC1)CCCC2 (configuration not stated)	BAZ2B block 50.1µM, JMJD2A Tudor inh inconclusive, G9a inh inconclusive
CCCC(=O)OCC(=O)Nc1ccc(OC(F)F)cc1	none
Cc1cccc(N2CCN(C(=S)Nc3ccc4nc(N5CCN(C)CC5)cc(C)c4c3)CC2)c1C	BAZ2B block inconclusive
CCCCC1CC2=C(C(=O)OC(C)(C)O2)C(c2ccc(F)cc2)O1 (configuration not stated)	none (no result: HP1b chromo inh, BAZ2B block, JMJD2A Tudor inh, G9a inh)
COc1ccc(-c2nc3cnc(N(C)C)nc3n(C)c2=O)cc1	none (no result: HP1b chromo inh, BAZ2B block, JMJD2A Tudor inh, PI5P4Ka inh, PLK1 PBD inh)
Cc1ccc(S(=O)(=O)N(C)C)cc1NC(=O)[C@H](Cc1ccccc1)N1C(=O)c2ccccc2C1=O	none
CCOc1ccc(S(=O)(=O)n2nc(C)c(S(=O)(=O)N3CCOCC3)c2C)cc1	BAZ2B block inconclusive, G9a inh 50µM
CN1c2ccccc2-c2nc3ccccc3n2C1c1cccs1 (configuration not stated)	none
Cc1ccc(C(C)C)c(OCCCN(C)Cc2ccccc2)c1	HP1b chromo inh inconclusive, BAZ2B block inconclusive, JMJD2A Tudor inh 22µM, G9a inh 10µM
CCc1ccccc1NC(=O)CCS(=O)(=O)c1ccc(C)cc1	none
COc1ccc(NC(=O)c2cc(-c3ccc(OC)c(OC)c3)on2)cc1OC	none (no result: PI5P4Ka inh)
CCOC(=O)C1=C(CSc2nc(-c3ccccc3)ccc2C#N)OC(N)=C(C#N)C1c1cccnc1 (configuration not stated)	G9a inh 40µM, PI5P4Ka inh inconclusive, PLK1 PBD inh inconclusive
Cc1[nH]c2ccc(-c3nnc(SCC(=O)NCc4ccco4)n3Cc3ccccc3)cc2c1C	BAZ2B block 56.2µM, JMJD2A Tudor inh 56.2µM, G9a inh 39.8µM
COc1cc(C(=O)NC(c2ccccc2)c2ccccc2)cc(OC)c1C	BAZ2B block inconclusive, G9a inh 50.1µM
O=c1c2ccccc2c(-c2ccccc2)nn1Cc1c(Cl)cccc1Cl	none (no result: PI5P4Ka inh)
O=[N+]([O-])/C(C(Cl)=C(Cl)Cl)=C(/Sc1ccccc1)N1CCCCC1	BAZ2B block 35µM, JMJD2A Tudor inh inconclusive (no result: G9a inh)
O=c1c2ccccc2cnn1Cc1n[nH]c(=S)n1-c1ccccc1	JMJD2A Tudor inh 25.1µM, G9a inh 7.94µM
Cc1ccc(-c2nc3ccc(C(=O)O)cc3nc2-c2ccc(C)cc2)cc1	BAZ2B block inconclusive, PLK1 PBD inh 29.9µM (no result: PI5P4Ka inh)
COc1cccc(CNC(=O)Cn2c(SCC(=O)Nc3ccc(F)cc3)nc3ccccc32)c1	none (no result: PI5P4Ka inh, PLK1 PBD inh)
CCOCc1nnc(NC(=O)c2c(-c3ccccc3)noc2C)s1	G9a inh 32µM, PLK1 PBD inh 30µM
Cc1cccc(NNC(=O)C(=O)NNc2cccc(C)c2)c1	G9a inh inconclusive
O=C1c2ccccc2C(=O)C1c1ccnc2ccccc12	JMJD2A Tudor inh 79.4µM
O=C(N/N=C/c1cc2c3c(c1O)CCCN3CCC2)c1ccccc1O	BAZ2B block 32µM, JMJD2A Tudor inh 45µM, G9a inh inconclusive
CCn1c(SCC(=O)NCc2ccco2)nnc1-c1ccncc1	none (no result: HP1b chromo inh, JMJD2A Tudor inh, PI5P4Ka inh, PLK1 PBD inh)
COc1ccc(NC(=O)Cn2nnc(C(=O)NCc3cccs3)c2N)c(OC)c1	JMJD2A Tudor inh 22µM, PLK1 PBD inh 24µM
CN(CC(=O)Nc1cccc(F)c1)CC(=O)Nc1ccccc1[N+](=O)[O-]	BAZ2B block inconclusive
N#Cc1nc(COc2ccc(Br)cc2)oc1NCCN1CCOCC1	BAZ2B block inconclusive, G9a inh 50.1µM (no result: PI5P4Ka inh)
CC(=O)N1C(C(=O)O)Cc2c([nH]c3ccccc23)C1(C)C (configuration not stated)	none
c1ccc(-c2ccc(CN3CCSCC3)cc2)cc1	HP1b chromo inh inconclusive, BAZ2B block inconclusive, JMJD2A Tudor inh 20µM (no result: G9a inh)
CCOC(=O)C(=NCCCN(C)C)NNc1ccc(Br)cc1	G9a inh 7.08µM
Cc1ccc2ccc(S(=O)(=O)NCc3ccco3)cc2c1	G9a inh 35µM
Nc1cc(=O)[nH]c(SCC(=O)Nc2cc([N+](=O)[O-])ccc2Cl)n1	HP1b chromo inh inconclusive, JMJD2A Tudor inh inconclusive, PLK1 PBD inh 21µM
CCOC(=O)c1c(-c2ccco2)csc1NC(=O)COC(=O)c1cnccn1	HP1b chromo inh inconclusive, JMJD2A Tudor inh inconclusive, G9a inh 8.9µM, PI5P4Ka inh -64
COc1ccc(Nc2cc(C)nc(NCc3ccccc3)n2)cc1	JMJD2A Tudor inh inconclusive, G9a inh 50µM
Cc1cc(C(=O)OCC(=O)Nc2ccc(F)cc2[N+](=O)[O-])c2ccccc2n1	none
COc1ccc(/C=C2/CCc3ccccc3C2=O)cc1OC	BAZ2B block inconclusive
Fc1ccc(N2CCN(c3nc(CN4CCOCC4)nc4scc(-c5ccccc5)c34)CC2)cc1	HP1b chromo inh inconclusive, BAZ2B block 11.2µM, JMJD2A Tudor inh 44.7µM, G9a inh 8.91µM
CNC(=S)N1N=C(c2ccc(OC)cc2)CC1c1ccc(N(C)C)cc1 (configuration not stated)	BAZ2B block 11.2µM, JMJD2A Tudor inh 35.5µM (no result: G9a inh)
CCOc1cc(CNc2ccc(N3CCCC3)cc2)cc(Cl)c1OC	HP1b chromo inh 20µM, BAZ2B block 13µM, JMJD2A Tudor inh 11µM, G9a inh 10µM
COc1ccc(CNC(=O)CCc2c(C)nc3c(c2C)c(=O)n(C)c(=O)n3C)cc1	none (no result: PI5P4Ka inh, PLK1 PBD inh)
COc1ccc(CCNC(=O)CSc2nc3ncccc3[nH]2)c(OC)c1	none
Cc1cc(Cl)ccc1NC(=O)CN1C(=O)NC2(CCCC2)C1=O	none
O=C(COC(=O)c1cc[n+]([O-])cc1)Nc1cccc(Br)c1	G9a inh inconclusive
Cc1cc(C)cc(OC(=O)c2snnc2C)c1	none (no result: PI5P4Ka inh, PLK1 PBD inh)
COC(=O)c1ccc2[nH]c([C@H](C)O)c([C@H](C)O)c2c1	G9a inh 44.7µM
